The panel holds about 79,000 compounds, 15% with a hit somewhere; the sample as a whole holds those more often. The source made the active and inactive calls. Cut-off read from the data, not from the text of the source: active = growth inhibition above about 70%; inactive = the rest.
Key:
[1] = NCI Yeast Anticancer Drug Screen. Data for the mec2-1 strain (AID 157); details: S. cerevisiae mec2-1 strain, stronger effect = higher value
Method in brief: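 Yeast mec2-1 mutant treated with compound. Readout: growth inhibition vs vehicle controls.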

[2] = NCI Yeast Anticancer Drug Screen. Data for the rad14 strain (AID 159);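 note: 0% = growth of vehicle-treated control cultures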; details: S. cerevisiae rad14 strain growth inhibition, stronger effect = higher value
Method in brief: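 Inhibition of growth is reported for a repair-deficient yeast mutant following compound treatment, calculated relative to cultures that received vehicle.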

[3] = NCI Yeast Anticancer Drug Screen. Data for the sgs1 mgt1 strain (AID 161);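 note: 0% = growth of cultures given vehicle only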; details: S. cerevisiae sgs1 mgt1 strain, stronger effect = higher value
Method in brief: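 Mutant yeast exposed to compound; growth scored against vehicle-only wells.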

[4] = NCI Yeast Anticancer Drug Screen. Data for the CLN2oe strain (AID 163);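 note: 0% = growth of vehicle-only control cultures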; details: S. cerevisiae CLN2oe strain, stronger effect = higher value
Method in brief: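 Read-out: yeast growth inhibition, expressed relative to vehicle-only controls. The strain bears an engineered cell-cycle alteration.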

[5] = NCI Yeast Anticancer Drug Screen. Data for the cln2 rad14 strain (AID 165);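 note: 0% = growth equal to vehicle treated cultures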; details: S. cerevisiae cln2 rad14 strain, stronger effect = higher value
Method in brief: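 cln2 rad14 yeast strain; compound exposure; growth inhibition read vs vehicle controls.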

[6] = NCI Yeast Anticancer Drug Screen. Data for the bub3 strain (AID 167); details: S. cerevisiae bub3 mutant strain, stronger effect = higher value
Method in brief: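 Mutant yeast screening strain plus compound; vehicle-treated cultures serve as the 0% inhibition reference.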

[7] = NCI Yeast Anticancer Drug Screen. Data for the wt2 strain (AID 169); details: S. cerevisiae wt2 strain growth inhibition, stronger effect = higher value
Method in brief: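 Read-out: growth inhibition versus vehicle-treated control cultures after compound exposure of the yeast strain.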

[8] = NCI Yeast Anticancer Drug Screen. Data for the mlh1 strain (AID 171);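 note: 0% = growth of vehicle-treated control cultures of the same strain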; details: S. cerevisiae mlh1 strain growth inhibition, stronger effect = higher value
Method in brief: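 Read-out: growth inhibition versus vehicle controls. Strain: engineered yeast with a defined DNA repair or cell cycle defect, compound-treated.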

[9] = NCI Yeast Anticancer Drug Screen. Data for the sgs1 strain (AID 173);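 note: 0% = growth of vehicle-only control cultures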; details: S. cerevisiae sgs1 mutant, stronger effect = higher value
Method in brief: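 Read-out: yeast growth inhibition relative to vehicle controls, following compound exposure of a strain with a defined DNA repair/cell cycle alteration.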

[10] = NCI Yeast Anticancer Drug Screen. Data for the mlh1 rad18 strain (AID 175); details: S. cerevisiae mlh1 rad18 strain growth inhibition, stronger effect = higher value
Method in brief: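 Yeast w/ defined DNA-repair lesions; compound exposure; growth vs vehicle controls → % inhibition.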

[11] = NCI Yeast Anticancer Drug Screen. Data for the rad18 strain (AID 177); details: S. cerevisiae rad18 mutant growth inhibition, stronger effect = higher value
Method in brief: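 Readout: growth inhibition vs vehicle controls. Cells: genetically altered yeast strain, DNA repair defect.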

[12] = NCI Yeast Anticancer Drug Screen. Data for the wt1 strain (AID 149);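 note: 0% = growth of vehicle-treated wt1 cultures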; details: S. cerevisiae wt1 strain (SPY 50644) growth inhibition, stronger effect = higher value
Method in brief: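 Each compound is tested on wt1 yeast and the loss of growth versus vehicle gives the inhibition value.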

[13] = NCI Yeast Anticancer Drug Screen. Data for the rad50EPP+ strain (AID 151);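 note: 0% = growth of vehicle-treated control cultures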; details: S. cerevisiae rad50 mutant strain, stronger effect = higher value
Method in brief: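 Growth inhibition read against vehicle controls in rad50EPP+ yeast, a strain altered in DNA damage repair, after compound exposure.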

[14] = NCI Yeast Anticancer Drug Screen. Data for the mgt1 strain (AID 153); details: S. cerevisiae mgt1 mutant growth inhibition, stronger effect = higher value
Method in brief: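 mgt1 yeast grown with test compound; read-out is growth inhibition versus vehicle-treated cultures.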

[15] = NCI Yeast Anticancer Drug Screen. Data for the rad50 strain (AID 155);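 note: 0% = growth of vehicle-only cultures of the same strain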; details: S. cerevisiae rad50 strain growth inhibition, stronger effect = higher value
Method in brief: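 Vehicle-treated cultures provide the reference for the growth inhibition reported for compound-exposed, repair-deficient yeast.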

[16] = NCI Yeast Anticancer Drug Screen. Data for the rad52 strain (AID 147);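 note: 0% = growth of vehicle-treated control cultures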; details: S. cerevisiae rad52 mutant growth inhibition, stronger effect = higher value
Method in brief: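 Read-out: growth inhibition versus vehicle-treated controls. Cells were a DNA repair-deficient yeast strain treated with compounds.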

[17] = at 5.0 µM (retest, dose inferred, filed as 0.5)
[18] = at 50.0 µM (retest, dose inferred, filed as 5.0)

Measured: growth inhibition

N=C(N)c1ccc(N=Nc2c(O)ccc3c2[nH]c2ccccc23)cc1
active: [1]; at 100.0 µM 97% | [2]; at 11.0 µM 90% | [2]; at 33.0 µM 96% | [2]; at 100.0 µM 97% | [3]; [18] 97% | [3]; at 50.0 µM 96.8% | [4]; at 33.0 µM 93% | [4]; at 100.0 µM 94% | [5]; [18] 95% | [5]; at 50.0 µM 95.9% | [6]; at 11.0 µM 79% | [6]; at 33.0 µM 95% | [6]; [18] 97% | [6]; at 50.0 µM 98.2% | [6]; at 100.0 µM 93% | [7]; at 11.0 µM 84% | [7]; at 33.0 µM 95% | [7]; at 100.0 µM 97% | [8]; at 11.0 µM 71% | [8]; at 33.0 µM 92% | [8]; at 100.0 µM 96% | [9]; at 11.0 µM 92% | [9]; at 33.0 µM 96% | [9]; at 100.0 µM 96% | [10]; [18] 98% | [10]; at 50.0 µM 98.3% | [11]; at 11.0 µM 93% | [11]; at 33.0 µM 96% | [11]; at 100.0 µM 95%
inactive: [2]; at 1.2 µM -1% | [2]; at 3.7 µM 3% | [3]; [17] 17% | [4]; at 1.2 µM -3% | [4]; at 3.7 µM 5% | [4]; at 11.0 µM 41% | [5]; [17] -24% | [6]; at 1.2 µM -4% | [6]; at 3.7 µM -3% | [6]; [17] 19% | [7]; at 1.2 µM -3% | [7]; at 3.7 µM 5% | [8]; at 1.2 µM 1% | [8]; at 3.7 µM 2% | [9]; at 1.2 µM 0% | [9]; at 3.7 µM 21% | [10]; [17] 24% | [11]; at 1.2 µM -10% | [11]; at 3.7 µM 11%

O=C1c2ccc(O)cc2C(=O)c2c(O)ccc(O)c21
active: [12]; at 11.0 µM 94% | [12]; at 33.0 µM 97% | [12]; at 100.0 µM 93% | [13]; at 11.0 µM 93% | [13]; at 33.0 µM 93% | [13]; at 100.0 µM 88% | [14]; at 11.0 µM 78% | [14]; at 33.0 µM 93% | [14]; at 100.0 µM 91% | [15]; at 11.0 µM 87% | [15]; at 33.0 µM 95% | [15]; [18] 90% | [15]; at 50.0 µM 71.2% | [15]; at 100.0 µM 89% | [1]; at 11.0 µM 87% | [1]; at 33.0 µM 95% | [1]; [18] 93% | [1]; at 100.0 µM 89% | [2]; at 11.0 µM 93% | [2]; at 33.0 µM 95% | [2]; at 100.0 µM 91% | [3]; [18] 90% | [3]; at 50.0 µM 77.2% | [4]; at 11.0 µM 92% | [4]; at 33.0 µM 94% | [4]; at 100.0 µM 91% | [5]; [18] 88% | [6]; at 33.0 µM 91% | [6]; [18] 92% | [6]; at 100.0 µM 88% | [7]; at 11.0 µM 92% | [7]; at 33.0 µM 96% | [7]; at 100.0 µM 90% | [8]; at 11.0 µM 88% | [8]; at 33.0 µM 94% | [8]; at 100.0 µM 91% | [9]; at 11.0 µM 90% | [9]; at 33.0 µM 95% | [9]; at 100.0 µM 91% | [10]; [18] 97% | [11]; at 11.0 µM 88% | [11]; at 33.0 µM 94% | [11]; at 100.0 µM 89%
inactive: [12]; at 1.2 µM 4% | [12]; at 3.7 µM 17% | [13]; at 1.2 µM 25% | [13]; at 3.7 µM 64% | [14]; at 1.2 µM 1% | [14]; at 3.7 µM 10% | [15]; at 1.2 µM 16% | [15]; at 3.7 µM 35% | [15]; [17] 53% | [1]; at 1.2 µM 9% | [1]; at 3.7 µM 28% | [1]; [17] 45% | [1]; at 50.0 µM 49.1% | [2]; at 1.2 µM 10% | [2]; at 3.7 µM 27% | [3]; [17] 50% | [4]; at 1.2 µM 7% | [4]; at 3.7 µM 21% | [5]; [17] 32% | [5]; at 50.0 µM 51% | [6]; at 1.2 µM -2% | [6]; at 3.7 µM 0% | [6]; [17] 18% | [6]; at 11.0 µM 62% | [6]; at 50.0 µM 29% | [7]; at 1.2 µM 1% | [7]; at 3.7 µM 19% | [8]; at 1.2 µM 4% | [8]; at 3.7 µM 20% | [9]; at 1.2 µM 3% | [9]; at 3.7 µM 19% | [10]; [17] 48% | [10]; at 50.0 µM 68.7% | [11]; at 1.2 µM 6% | [11]; at 3.7 µM 17%

Cc1ccc(P(c2ccc(C)cc2)c2ccc(C)cc2)cc1
inactive: [16]; at 1.2 µM -11% | [16]; at 3.7 µM -12% | [16]; at 11.0 µM 1% | [16]; at 33.0 µM 11% | [16]; at 100.0 µM 23% | [12]; at 1.2 µM -25% | [12]; at 3.7 µM -12% | [12]; at 11.0 µM -5% | [12]; at 33.0 µM 1% | [12]; at 100.0 µM 7% | [13]; at 1.2 µM -7% | [13]; at 3.7 µM -10% | [13]; at 11.0 µM -12% | [13]; at 33.0 µM -23% | [13]; at 100.0 µM -34% | [2]; at 1.2 µM -34% | [2]; at 3.7 µM -41% | [2]; at 11.0 µM -40% | [2]; at 33.0 µM -31% | [2]; at 100.0 µM -31% | [7]; at 1.2 µM -17% | [7]; at 3.7 µM -15% | [7]; at 11.0 µM -15% | [7]; at 33.0 µM 5% | [7]; at 100.0 µM 13% | [8]; at 1.2 µM -30% | [8]; at 3.7 µM -36% | [8]; at 11.0 µM -16% | [8]; at 33.0 µM -6% | [8]; at 100.0 µM 13% | [9]; at 1.2 µM -27% | [9]; at 3.7 µM -27% | [9]; at 11.0 µM 4% | [9]; at 33.0 µM 18% | [9]; at 100.0 µM 39% | [11]; at 1.2 µM -1% | [11]; at 3.7 µM -4% | [11]; at 11.0 µM 9% | [11]; at 33.0 µM 28% | [11]; at 100.0 µM 34%
